# “And” between values parts separate entries of the source, which are not always exact repeats. Equal entries are not always repeated. About 2,000 (36%) of roughly 5,500 compounds were called active. Roughly 18% stayed inconclusive and do not appear here. No stated cut-off is given here; in the data, active means normalized growth mostly below about 0.91 (no sharp cut-off); inconclusive means no clear call, values can overlap the other calls; inactive means mostly above about 0.92. Some of the results follow.
# Assay: chemical genetic growth profiling, strain panel (AID 1159580);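 further: tested at 20 µM; growth read once vehicle control cultures reached saturation at 30 °C; 1 = growth at the plate median or of vehicle wells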
# Details: S. cerevisiae deletion strains, growth OD
smiles,measurement,setting,value
C=CC(C1=CC(=O)C(OC)=CC1=O)c1ccccc1 (configuration not stated),normalized growth,"locus YAL013W, strain DEP1, stronger effect = lower value",0.908 (active)
same,normalized growth,"locus YAL021C, strain ccr4, stronger effect = lower value",1.04 (inactive)
same,normalized growth,"locus YAL026C, strain drs2, stronger effect = lower value",0.853 (active)
same,normalized growth,"locus YAL030W, strain snc1, stronger effect = lower value",0.92 (active)
same,normalized growth,"locus YBL061C, strain skt5, stronger effect = lower value",0.847 (active)
same,normalized growth,"locus YBR009C, strain hhf1, stronger effect = lower value",0.728 (active)
same,normalized growth,"locus YBR021W, strain FUR4, stronger effect = lower value",0.922 (inactive)
same,normalized growth,"locus YBR023C, strain chs3, stronger effect = lower value",0.85 (active)
same,normalized growth,"locus YBR171W, strain sec66, stronger effect = lower value",0.992 (inactive)
same,normalized growth,"locus YBR229C, strain ROT2, stronger effect = lower value",0.969 (inactive)
same,normalized growth,"locus YBR231C, strain swc5, stronger effect = lower value",0.947 (inactive)
same,normalized growth,"locus YBR279W, strain paf1, stronger effect = lower value",0.858 (active)
same,normalized growth,"locus YCL011C, strain gbp2, stronger effect = lower value",0.843 (active)
same,normalized growth,"locus YCL016C, strain dcc1, stronger effect = lower value",0.845 (active)
same,normalized growth,"locus YCL029C, strain bik1, stronger effect = lower value",0.948 (inactive)
same,normalized growth,"locus YCL061C, strain MRC1, stronger effect = lower value",0.911 (active)
same,normalized growth,"locus YCL069W, strain vba3, stronger effect = lower value",0.954 (inactive)
same,normalized growth,"locus YCR088W, strain abp1, stronger effect = lower value",0.969 (inactive)
same,normalized growth,"locus YDL005C, strain med2, stronger effect = lower value",1 (inactive)
same,normalized growth,"locus YDL035C, strain GPR1, stronger effect = lower value",0.825 (active)
same,normalized growth,"locus YDL040C, strain nat1, stronger effect = lower value",1 (inactive)
same,normalized growth,"locus YDL074C, strain BRE1, stronger effect = lower value",0.781 (inactive)
same,normalized growth,"locus YDL101C, strain DUN1, stronger effect = lower value",0.94 (inactive)
same,normalized growth,"locus YDL134C, strain PPH21, stronger effect = lower value",0.944 (inactive)
same,normalized growth,"locus YDL185W, strain tfp1, stronger effect = lower value",0.948 (inactive)
same,normalized growth,"locus YDL192W, strain arf1, stronger effect = lower value",0.843 (active)
same,normalized growth,"locus YDR001C, strain nth1, stronger effect = lower value",0.983 (inactive)
same,normalized growth,"locus YDR069C, strain doa4, stronger effect = lower value",0.982 (inactive)
same,normalized growth,"locus YDR101C, strain arx1, stronger effect = lower value",0.854 (active)
same,normalized growth,"locus YDR137W, strain rgp1, stronger effect = lower value",0.616 (active)
same,normalized growth,"locus YDR150W, strain NUM1, stronger effect = lower value",0.972 (inactive)
same,normalized growth,"locus YDR159W, strain sac3, stronger effect = lower value",0.85 (active)
same,normalized growth,"locus YDR162C, strain NBP2, stronger effect = lower value",0.607 (active)
same,normalized growth,"locus YDR195W, strain ref2",1.32 [resistant] (active)
same,normalized growth,"locus YDR297W, strain sur2, stronger effect = lower value",0.913 (active)
same,normalized growth,"locus YDR318W, strain mcm21, stronger effect = lower value",0.83 (active)
same,normalized growth,"locus YDR334W, strain swr1, stronger effect = lower value",0.999 (inactive)
same,normalized growth,"locus YDR335W, strain msn5, stronger effect = lower value",0.968 (inactive)
same,normalized growth,"locus YDR388W, stronger effect = lower value",0.907 (active)
same,normalized growth,"locus YDR392W, strain spt3, stronger effect = lower value",0.233 (active)
same,normalized growth,"locus YDR502C, strain sam2, stronger effect = lower value",0.902 (active)
same,normalized growth,"locus YEL003W, strain gim4, stronger effect = lower value",0.823 (active)
same,normalized growth,"locus YEL037C, strain rad23, stronger effect = lower value",0.993 (inactive)
same,normalized growth,"locus YEL061C, strain CIN8 (second series), stronger effect = lower value",0.966 (inactive)
same,normalized growth,"locus YEL061C, strain CIN8, stronger effect = lower value",0.932 (inactive)
same,normalized growth,"locus YER015W, strain faa2, stronger effect = lower value",0.815 (active)
same,normalized growth,"locus YER016W, strain bim1, stronger effect = lower value",0.985 (inactive)
same,normalized growth,"locus YER110C, stronger effect = lower value",0.936 (inactive)
same,normalized growth,"locus YER111C, strain swi4, stronger effect = lower value",0.977 (inactive)
same,normalized growth,"locus YER155C, strain BEM2 (second series), stronger effect = lower value",0.43 (active)
same,normalized growth,"locus YER155C, strain BEM2, stronger effect = lower value",0.956 (inactive)
same,normalized growth,"locus YER167W, strain BCK2, stronger effect = lower value",0.747 (active)
same,normalized growth,"locus YFR010W, strain ubp6, stronger effect = lower value",0.979 (inactive)
same,normalized growth,"locus YGL078C, strain dbp3, stronger effect = lower value",0.998 (inactive)
same,normalized growth,"locus YGL086W, strain mad1, stronger effect = lower value",0.853 (active)
same,normalized growth,"locus YGL167C, strain pmr1, stronger effect = lower value",0.973 (inactive)
same,normalized growth,"locus YGL173C, strain kem1, stronger effect = lower value",0.855 (active)
same,normalized growth,"locus YGL227W, strain vid30, stronger effect = lower value",0.963 (inactive)
same,normalized growth,"locus YGL240W, strain doc1, stronger effect = lower value",0.708 (active)
same,normalized growth,"locus YGL248W, strain PDE1, stronger effect = lower value",0.947 (inactive)
same,normalized growth,"locus YGL253W, strain hxk2, stronger effect = lower value",0.92 (inactive)
same,normalized growth,"locus YGR078C, strain PAC10, stronger effect = lower value",0.734 (active)
same,normalized growth,"locus YGR135W, strain pre9, stronger effect = lower value",0.864 (active)
same,normalized growth,"locus YGR229C, strain SMI1, stronger effect = lower value",0.692 (active)
same,normalized growth,"locus YGR252W, strain gcn5, stronger effect = lower value",0.854 (inactive)
same,normalized growth,"locus YHR013C, strain ard1, stronger effect = lower value",0.876 (inactive)
same,normalized growth,"locus YHR027C, strain rpn1, stronger effect = lower value",0.92 (active)
same,normalized growth,"locus YHR030C, strain SLT2, stronger effect = lower value",0.895 (active) and 0.797 (active)
same,normalized growth,"locus YHR079C, strain IRE1 (second series), stronger effect = lower value",0.908 (active)
same,normalized growth,"locus YHR079C, strain IRE1, stronger effect = lower value",0.824 (active)
same,normalized growth,"locus YHR094C, strain hxt1, stronger effect = lower value",0.956 (inactive)
same,normalized growth,"locus YHR129C, strain ARP1, stronger effect = lower value",0.88 (active)
same,normalized growth,"locus YHR142W, strain chs7, stronger effect = lower value",0.729 (active)
same,normalized growth,"locus YHR200W, strain rpn10, stronger effect = lower value",0.92 (active)
same,normalized growth,"locus YIL066C, strain RNR3, stronger effect = lower value",0.824 (active)
same,normalized growth,"locus YIL073C, strain SPO22, stronger effect = lower value",0.723 (inactive)
same,normalized growth,"locus YIL125W, strain kgd1, stronger effect = lower value",0.963 (inactive)
same,normalized growth,"locus YIR030C, strain dcg1, stronger effect = lower value",0.929 (inactive)
same,normalized growth,"locus YJL092W, strain hpr5, stronger effect = lower value",0.95 (inactive)
same,normalized growth,"locus YJL095W, strain BCK1 (second series), stronger effect = lower value",0.873 (active)
same,normalized growth,"locus YJL095W, strain BCK1, stronger effect = lower value",0.852 (inactive) and 0.869 (active)
same,normalized growth,"locus YJL115W, strain asf1, stronger effect = lower value",1 (inactive)
same,normalized growth,"locus YJL129C, strain trk1, stronger effect = lower value",0.947 (inactive)
same,normalized growth,"locus YJL134W, strain LCB3, stronger effect = lower value",0.96 (inactive)
same,normalized growth,"locus YJL154C, strain vps35, stronger effect = lower value",0.999 (inactive)
same,normalized growth,"locus YJL164C, strain tpk1, stronger effect = lower value",0.77 (active)
same,normalized growth,"locus YJL166W, strain qcr8, stronger effect = lower value",0.686 (active)
same,normalized growth,"locus YJL168C, strain set2, stronger effect = lower value",0.953 (inactive)
same,normalized growth,"locus YJL187C, strain SWE1 (second series), stronger effect = lower value",0.944 (inactive)
same,normalized growth,"locus YJL187C, strain SWE1, stronger effect = lower value",0.855 (active)
same,normalized growth,"locus YJR043C, strain POL32, stronger effect = lower value",0.768 (active)
same,normalized growth,"locus YJR066W, strain TOR1, stronger effect = lower value",0.858 (inactive)

# Source: PubChem BioAssay AID1159580 (chemical genetic matrix, 2015)
